# Source: PubChem
# USP30 block = blocks human USP30 ubiquitin-rhodamine cleavage | Q70CQ3 | purified USP30, Ub-rhodamine cleavage fluorescence | inhibition, % at 25 µM | actives 5.3% (n = 47,000) | AID 1645860
# USP28 inh = inhibitors of human USP28 deubiquitinase. actives 3% (n = 47,000). AID 1645857. inhibition, % at 25 µM. purified USP28, Ub-rhodamine cleavage fluorescence, 30 min
# OTUD3 inh = human OTUD3 deubiquitinase inhibition; inhibition, % at 25 µM; purified OTUD3, Ub-rhodamine fluorescence, 2 h; actives 0.7% (n = 47,000); AID 1645858
# USP17 block = human USP17-like deubiquitinase inhibition | A8MUK1 | actives 6.5% (n = 47,000) | purified USP17, Ub-rhodamine cleavage fluorescence, 3 h | inhibition, % at 50 µM | AID 1645855
# Numbers without * were called inactive; . = no result given. In the library only some 11% were active in any assay of this set; here they are far more common. Rule as the data show it: active = inhibition above about 30%; inactive = the rest.
SMILES,USP30 block,USP28 inh,OTUD3 inh,USP17 block
Cc1nc(N2CCC(C)CC2)ncc1-c1cc(=O)[nH]c(Nc2nc3ccccc3o2)n1,41*,14,12,34*
CCN(c1ccccc1)S(=O)(=O)c1ccc(C(=O)Nc2nc3ccc(F)cc3s2)cc1,-230,-30,-26,55*
Cc1cccc(N2CCn3c2nc2c3c(=O)n(CCN3CCCCC3)c(=O)n2C)c1C,1,-2,-2,3
CCc1ccc(NC(=O)C2CCN(c3nc4nc[nH]c(=O)c4s3)CC2)cc1,34*,-3,16,14
O=c1[nH]c(=O)n(Cc2ccco2)c2c1CN(Cc1ccccc1)CN2,-21,-1,2,-7
O=C(NCc1cccc(F)c1)c1cccnc1N1CCNC(c2ccccc2)C1 (centres undefined),10,8,8,-2
COc1ccc(Cl)cc1NC(=O)c1nc2ccccc2nc1N1CCOCC1,-292,-55,-51,.
O=C(COc1cccc2ccc(N3CCC(Cc4ccccc4)CC3)nc12)Nc1cccc(Cl)c1,2,5,2,39*
O=C(CN(C(=O)CCC(=O)Nc1ccccn1)c1cccc(F)c1)NCc1ccc(F)cc1,33*,8,11,14
COc1cccc(-c2nc(-c3ccc(N4CCCCC4)cc3)no2)c1OC,-30,-6,-8,0
O=S(=O)(C1CC1)N1CCOC2(CCCN(c3ncc(F)cn3)C2)C1 (centres undefined),35*,15,13,16
Cc1ccc(N(C)S(=O)(=O)C2CCS(=O)(=O)C2)cc1 (centres undefined),31*,18,13,14
COc1ccccc1C(=O)N(Cc1ccccc1)C(C)(C)c1ccccc1,36*,18,18,26
Cn1c(=O)c2c(-c3ccccc3)n(-c3ccc4c(c3)OCCO4)cc2n(C)c1=O,-52,-16,-16,32*
CCN1CCN(C(=O)c2cnc(NCc3ccc4c(c3)OCO4)nc2C)CC1,-69,-21,-24,-17
O=C(CC(c1cccc(F)c1)n1cccc1)Nc1ccc(F)c(Cl)c1 (centres undefined),36*,26,27,46*
CCc1cccc(-n2nc(C)c3c2NC(=O)CC3C(=O)c2ccc(C)s2)c1 (centres undefined),0,-4,0,17
O=c1ccc(S(=O)(=O)N2CCCCC2)cn1Cc1ccccc1,27,17,7,12
CC(C)CC(=O)N1CCCC(c2nc(N3CCOCC3)ncc2-c2cccnc2)C1 (centres undefined),10,-5,-3,-1
Cn1c2ccccc2c(=O)c2c(=O)n(Cc3ccccc3)c(-c3ccc(C(C)(C)C)cc3)nc21,2,-7,-7,50*
C[C@@H]1Cc2cc(O)cc(O)c2C(=O)O[C@H](C)CC(=O)OC[C@@H](O)CC(=O)O[C@H](C)Cc2cc(O)cc(O)c2C(=O)O[C@H](C)CC(=O)O1,-14,-4,0,-10
O=C(Nc1ccc(S(=O)(=O)Nc2cc(Cl)cc(Cl)c2)cc1)c1c(F)cccc1Cl,25,16,9,43*
CN1CC[C@@H]2[C@H]1C(=O)NC[C@H](CCC(=O)N1CCN(c3ccccn3)CC1)N2C,26,44*,2,-70
Cc1ccc(NC(=O)c2ccc(N3C(=O)C(C)CS3(=O)=O)cc2Cl)cc1C (centres undefined),-1,39*,0,-2
Cc1oc(-c2[nH]ncc2C(=O)N(C)C)cc1S(=O)(=O)Nc1ccccc1,30*,14,13,13
SMILES,USP30 block,USP28 inh,OTUD3 inh,USP17 block
Cc1ccc(C(=O)N2CC[C@@H]3[C@H](C2)CN3C(=O)c2ccccc2)cc1,30*,17,8,6
COc1cccc(-n2c(SCC(=O)N3CCc4ccccc43)nnc2-c2cccnc2)c1,1,4,2,16
Cc1cc(-c2ccc(S(=O)(=O)NCc3ccccc3C)s2)on1,37*,19,16,35*
Cc1ccc(-c2c(NC(=O)c3cccs3)n(C)c3ccccc3c2=O)cc1,27,14,9,22
CCCn1nccc1-c1cncc(C2CCCN(S(C)(=O)=O)C2)n1 (centres undefined),4,-2,1,1
CCn1cc(C(=O)NCc2ccc(F)cc2F)c(=O)c2ccc(C)nc21,24,21,26,41*
COc1ccccc1N1CCN(C(=O)c2ccc3c(c2)N(Cc2cc(C)ccc2C)C(=O)c2ccccc2S3=O)CC1 (centres undefined),51*,18,12,20
